Assay outcomes deposited in PubChem BioAssay by National Center for Advancing Translational Sciences (NCATS).
LASV entry inh: Lassa virus entry inhibition | hit rate 1.2% among 300,000 | Lassa virus pseudotype entry inhibition, cell reporter | Potency, µM (doses to about 37.9 µM), without a hit: top-dose activity change, negative = inhibition, most hits filed as inhibitors; calls by dose curve; tested in HEK293 cells; note: potency is the fitted concentration of half-maximal effect; nearly all actives have a fitted effect of over 50% in size
HCMV antiviral: human cytomegalovirus inhibition; hit rate 4.5% among 410,000; AID 1259415; activity change, negative = inhibition, % at 57.5 µM; HFF cells, HCMV-luciferase reporter, 72 h; active compounds read low; in the data active = activity change below about -60%; inconclusive = no clear call, values can overlap the other calls; inactive = above about -39%
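Compounds were evaluated in HFFs infected with an HCMV luciferase reporter virus (MOI 1 PFU/cell). Luciferase in lysates collected 72 h post infection served as the replication measure.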
FMDV inh: antivirals against foot and mouth disease virus; FMDV antiviral cell-based qHTS; Potency, µM (doses to about 57.9 µM), inactives show top-dose activity change, negative = inhibition, hits mostly inhibitors; hit rate 1.2% among 410,000; calls by dose curve; tested in HEK293T cells; note: read-out not given here; potency is the fitted concentration of half-maximal effect; nearly all actives have a fitted effect of over 45% in size
Marburg entry inh: Marburg virus entry inhibition; Marburg virus pseudotyped entry inhibition, cell reporter; Potency, µM (highest dose often 37.8 µM), without a hit: at the top dose activity change, negative = inhibition, hits mostly inhibitors; hit rate 1.8% among 300,000; AID 540276; calls by dose curve; tested in HEK293 cells; note: potency is the fitted concentration of half-maximal effect
An asterisk follows results filed as active; ? = inconclusive; · = no result given; [ ] = remark or other dose. An excerpt weighted towards active compounds, which were near 6.2% of everything screened. % is set by controls: 0 for no effect and ±100 for the full control effect.

SMILES	LASV entry inh	HCMV antiviral	FMDV inh	Marburg entry inh
O=C(c1ccc([N+](=O)[O-])cc1)N(c1ccccn1)c1ccccn1	23%	-18	5%	9%[46.1 µM]
O=C(CSc1nncn1-c1ccccc1)NC1CCCCC1	?	?	-1%	1%
O=C(NCc1cccnc1)Nc1cccc(NC(=O)NCc2cccnc2)c1	-1%	11	18%	2%
CCn1c(SCC(=O)c2[nH]c(C)c(C(C)=O)c2C)nnc1-c1cccs1	4%	-93*	?	-9%
COc1ccc(Cl)cc1Cn1c(C)c(C(=O)NCc2ccc3c(c2)OCCO3)sc1=O	·	-72*	-25%	·
CCc1ccc(/C=N/NC(=O)c2cc(-c3ccccc3OC)nc3ccccc23)s1	?	44	-10%	?
N#Cc1c(N)nc(SCc2ccccn2)c(C#N)c1-c1cccs1	?	-69*	-1%	1%
C=CCNC(=S)N/N=C/c1ccc(C)cc1C	?	-62*	-19%	?
COc1ccc(C(=O)Nc2cccc3c2CCCC3)cc1OC	·	31	9%	·
CCN1CCN(C(=S)c2ccc(-c3ccccc3)cc2)CC1	·	-81*	-28%	·
CC(=O)Nc1ccc(S(=O)(=O)Nc2ccc3c(c2)OCCO3)cc1Cl	-14%[46.1 µM]	-88*	-16%	-29%[46.1 µM]
CC1=CN2C(=N)/C(=C/c3ccc([N+](=O)[O-])o3)C(=O)N=C2S1	-14%	-96*	25µM*	?
Cc1cc(C(=O)NNC(=O)c2ccc(C(F)(F)F)cc2)no1	?	7	21%	18%[46.1 µM]
O=C(CCS(=O)(=O)c1ccccc1)Nc1ccccn1	?	-24	4%	8%[46.1 µM]
COc1ccc(-c2c3c(nc4sc5c(=O)[nH]c(C)nc5c24)CCC3)cc1	8%	-88*	0%	?
Cc1csc(NC(=O)c2cc3c(s2)CCCC3)n1	·	24	-63%	·
COc1ccc(C(=O)/C=C/C(=O)N(Cc2ccccc2OC)C(C(=O)NC2CCCCC2)c2ccncc2)c(O)c1 (configuration not stated)	?	?	13%	?
COc1ccc(C(=O)N2CCN(c3ccc(NC(=O)c4ccco4)cc3)CC2)cc1	-15%	-76*	-26%	-1%
CC(=O)Nc1c(C)nn(-c2ccc([N+](=O)[O-])cc2)c1C	2%[46.1 µM]	3	-7%	19%[46.1 µM]
CC(C)(C)c1csc(NC(=O)CSc2nc3ccccc3c(=O)[nH]2)n1	9%	-107*	-25%	-5%
CCOc1ncnc2c1[nH]c1ccccc12	-4%	5	-16%	?
CN1C(=O)C2(c3ccccc31)N(C)CC(c1ccccc1)C21SC(=S)N(Cc2ccco2)C1=O (configuration not stated)	?	-62*	-5%	?
Cc1cc(N2CCN(C)CC2)nc2ccc(NC(=O)CCC(=O)N3CCN(c4ccc([N+](=O)[O-])cc4)CC3)cc12	-7%[46.1 µM]	-64*	-17%	?
Cc1nn(-c2nc3ccccc3s2)c(C)c1Oc1ccccc1O	?	·	-100%	4.6µM*
COc1cc2c3cc1Oc1cc(ccc1O)C[C@@H]1c4c(cc(OC)c(O)c4Oc4ccc(cc4)C[C@H]3N(C)CC2)CCN1C	?	-10	-26%	1.8µM*
SMILES	LASV entry inh	HCMV antiviral	FMDV inh	Marburg entry inh
COc1ccc(-c2ccc3c(c2)S(=O)(=O)c2cccc(C(=O)NCc4ccccc4Cl)c2C3=O)cc1OC	·	-1	5%	·
CCOc1ccccc1CNC(=O)C1CCN(c2nnc(C)c3c(C)n(-c4ccc(C)cc4)nc23)CC1	-9%[46.1 µM]	-86*	?	·
COCc1cc(CN2CCN(Cc3ccsc3)C(CCO)C2)ccc1OC (configuration not stated)	-21%	42	1%	5%[46.1 µM]
NC(=S)n1[nH]c(-c2ccc([N+](=O)[O-])cc2)c(N=Nc2ccccc2[N+](=O)[O-])c1=O	·	-39	-15%	·
O=C1CC(N2CCOCC2)C(=O)N1CCc1ccccc1 (configuration not stated)	4%	-10	-17%	0%
O=[N+]([O-])c1ccc(S(=O)(=O)Nc2nc3ccccc3nc2Nc2ccccc2)cc1	-21%	-80*	-16%	?
O=C(c1ccccc1)N1CCOC12CCN(c1ncc(C(F)(F)F)cc1Cl)CC2	?	-61*	16µM*	-27%
COc1ccccc1NC(=O)CSc1nnc(COc2ccc(Cl)cc2)n1Cc1ccco1	-9%	28	-17%	-16%
Cn1c(CN2CCOCC2)nnc1SCC(=O)Nc1cc(Cl)ccc1Cl	3%[46.1 µM]	7	44%	?
O=C(/C=C/c1ccc(Br)cc1)c1ccc(NC2=NCCCS2)cc1	?	-100*	16µM*	?
CCCCOc1ccccc1C(=O)Nc1nonc1-c1ccccc1	3%[46.1 µM]	-99*	-29%	1%[46.1 µM]
CCCCN(CC)CCNC(=S)Nc1ccc2nc(N3CCN(C)CC3)cc(C)c2c1	?	-3	-11%	3.5µM*
CCOc1ccc(OCCC(=O)OCC(=O)NCCc2ccc(S(N)(=O)=O)cc2)cc1	·	-73*	-12%	·
COc1ccc(C(=O)/C=C/C(=O)N(CC(=O)NC2CCCCC2)Cc2ccccc2)c(O)c1	4µM*	-99*	8.9µM*	?
O=[N+]([O-])c1cnccc1-n1nnc2ccccc21	·	-63*	?	·
COc1ccc(NC(=O)c2ccco2)cc1NC(=O)COc1ccc(C)cc1C	0%[46.1 µM]	-66*	?	-1%[46.1 µM]
O=[N+]([O-])c1ccc2c(c1)/C(=N\O)c1ccccc1-2	-3%	-85*	-2%	?
COc1ccc(Cl)cc1N1C(=O)c2cccnc2C1=O	·	·	4%	·
CCOC(=O)c1cc(-c2ccc(C)cc2)n(CC(=O)Nc2ccc(OC)c(Cl)c2)c1C	·	-91*	16%	-19%[46.1 µM]
O=C(NC1=NCCS1)C1COc2ccccc2O1 (configuration not stated)	?	?	10µM*	1µM*
CC(C)N1C(=O)S/C(=C/c2cccnc2)C1=O	28%	-29	0%	18%
CC(C)C[C@@H](COCc1ccc(Cl)cc1)N1CCN(C(=O)c2ccc(C(F)(F)F)cc2)CCC1=O	·	-2	-20%	·
COc1ccc(N2CCN(C3CCCN(Cc4ccc(F)c(F)c4)C3)CC2)cc1 (configuration not stated)	·	23	-30%	·
O=C(CCc1ccccc1)NCc1ccncc1	·	32	-5%	·
O=C(N/N=C/c1ccccn1)c1ccc(Cl)cc1	?	-97*	?	?
SMILES	LASV entry inh	HCMV antiviral	FMDV inh	Marburg entry inh
Cc1nc(Cl)c(C(=O)NCc2ccccc2)c(C)c1Cl	-1%	-70*	-2%	-5%
COc1cc(N/N=C(\C)c2ccc(O)c(C)c2)nc(-c2ccccc2)n1	?	-90*	2%	?
Cc1ccccc1NC(=O)CCC(=O)N1CC(C)Sc2ccccc21 (configuration not stated)	20%[46.1 µM]	?	8%	·
O=C(NCc1ccc(F)cc1)c1ccc(N2CCc3ccccc32)c([N+](=O)[O-])c1	18µM*	?	?	?
C[C@H](NC(=O)c1ccc(Br)cc1)C(=O)NCc1ccc(S(N)(=O)=O)cc1	10%[46.1 µM]	-25	-9%	5%[46.1 µM]
CN(C)C(CNC(=O)c1ccc(C(=O)c2ccccc2)cc1)c1ccccc1 (configuration not stated)	-27%[46.1 µM]	7	14%	?
